From PubChem
Rows were chosen to be rich in hits. Some 2.8% of all compounds tested hit in one or more screens of this group.
Peg3 prom inh-1: Peg3 promoter activity inhibition; HeLa PEG-Prom luciferase reporter, luminescence, overnight; inhibition, % at 20 µM; 1.7% of 360,000 active;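 active = inhibition of at least 50% at 20 µM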
EBV LMP1 NFkB: Epstein-Barr LMP1 NF-kappaB reporter inhibition | inhibition, % at 12.5 µM | LMP1-induced NF-kappaB luciferase reporter cells, luminescence | 0.69% of 350,000 active | AID 504558; in the data active = inhibition above about 41%; inconclusive = no clear call, values can overlap the other calls;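 also: 0% = neutral control wells and 100% = reference inhibitor control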
HIF-2a inh: HIF-2a inhibition; 786-0 RCC cells HIF-2a reporter, luciferase luminescence, overnight; inhibition, % at 18.8 µM; 0.72% of 360,000 active; AID 624352;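 active = inhibition of the luminescence signal of 40% or more relative to plate controls, in a single-dose primary screen at 18.75 µM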
Shn3 inh set2: Schnurri-3 reporter inhibition in Clone20 osteoblasts. Clone20 osteoblast Shn3 3'UTR firefly luciferase, 24 h. 0.52% of 360,000 active. inhibition, % at 12.5 µM;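 active = mean inhibition of at least 75% with every replicate also reaching 75%; inconclusive = mean inhibition at least 75% but some replicate below; inactive = mean inhibition below 75%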;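 also: 0% = median of neutral control wells and 100% = pilot-screen positive control compound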
PAX8 reporter: lowers PAX8-driven luciferase in RMG-I cells; RMG-I TPO-luciferase reporter, SteadyGlo, 24 h; inhibition, % at 12.6 µM; 1.2% of 360,000 active; AID 652154;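 active = mean replicate inhibition at least 60% with every replicate also reaching 60%; inconclusive = only one of the two criteria is met; inactive = mean below 60% and not all replicates reaching 60%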;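 also: luciferase light reporting Pax8 driven TPO promoter activity; plate controls were median of neutral control wells for no effect and mitoxantrone controls for full effect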
MITF TRPM1 inh: inhibitors of MITF-driven TRPM1 promoter in melanoma cells; SK-MEL-5 TRPM1 promoter luciferase, 24 h; 0.83% of 330,000 active; inhibition, % at 12.5 µM;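 active = mean inhibition across replicates of 60% or more, whatever share of single replicates reaches that level; inconclusive = some that reach 60%, reason not given; inactive = mean inhibition across replicates below 60%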
Peg3 prom inh-2: Peg3 promoter inhibition confirmation. shares compounds with Peg3 prom inh-1. HeLa PEG-Prom luciferase reporter, luminescence, overnight. inhibition, % at 20 µM. 84% of 1,300 active. AID 602417;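 active = at 20 µM dose, 40% or more inhibition averaged across four replicates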
Mdm2-MdmX confirm: Mdm2/MdmX (human) interaction inhibition, confirmed; shares compounds with HIF-2a inh; SaOS-2 split-luciferase Mdm2/MdmX complementation, luminescence; inhibition, % at 8 µM; 99% of 740 active; AID 504601;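 active = mean inhibition of the luminescence signal across two replicates at or above 26 percent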
Target sequence (O15151 whole entry, looked up): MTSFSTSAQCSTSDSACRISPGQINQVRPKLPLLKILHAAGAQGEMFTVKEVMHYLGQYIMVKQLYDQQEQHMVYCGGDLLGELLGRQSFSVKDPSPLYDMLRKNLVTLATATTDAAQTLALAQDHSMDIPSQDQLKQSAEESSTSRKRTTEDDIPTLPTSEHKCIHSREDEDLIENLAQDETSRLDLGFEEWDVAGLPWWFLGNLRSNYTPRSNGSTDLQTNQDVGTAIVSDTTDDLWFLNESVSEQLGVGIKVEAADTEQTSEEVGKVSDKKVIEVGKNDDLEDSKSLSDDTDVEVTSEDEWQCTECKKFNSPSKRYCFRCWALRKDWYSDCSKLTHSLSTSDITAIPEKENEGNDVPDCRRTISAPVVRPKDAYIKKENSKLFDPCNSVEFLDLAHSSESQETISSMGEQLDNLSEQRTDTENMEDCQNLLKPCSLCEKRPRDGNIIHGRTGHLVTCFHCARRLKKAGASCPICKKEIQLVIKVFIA
Target sequence (Q00987 whole entry, looked up): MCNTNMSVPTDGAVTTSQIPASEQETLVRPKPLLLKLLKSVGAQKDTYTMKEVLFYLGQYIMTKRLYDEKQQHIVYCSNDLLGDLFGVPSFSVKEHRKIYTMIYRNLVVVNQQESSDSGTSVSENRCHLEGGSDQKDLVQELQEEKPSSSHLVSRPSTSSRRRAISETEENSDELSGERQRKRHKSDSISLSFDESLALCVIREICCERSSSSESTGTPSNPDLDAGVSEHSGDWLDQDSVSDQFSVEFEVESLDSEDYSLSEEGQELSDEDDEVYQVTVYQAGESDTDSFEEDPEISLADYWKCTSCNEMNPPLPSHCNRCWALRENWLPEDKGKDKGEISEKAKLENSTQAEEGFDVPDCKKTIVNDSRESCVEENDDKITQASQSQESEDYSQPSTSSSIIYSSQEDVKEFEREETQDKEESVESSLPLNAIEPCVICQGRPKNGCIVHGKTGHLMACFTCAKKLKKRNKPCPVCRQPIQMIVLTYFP
HIF-2a inh conf: HIF-2a inhibition, single concentration confirmation. shares compounds with HIF-2a inh. 786-0 RCC cells, HIF-2a luciferase reporter luminescence, overnight. AID 651580. inhibition, % at 18.8 µM. 56% of 1,800 active;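 active = mean inhibition across four replicates of at least 40 percent at the single tested concentration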
HIF-1a cs: counter-screen for HIF-2a inhibitors: HIF-1a inhibition in MiaPaCa-2 cells | shares compounds with HIF-2a inh | inhibition, % at 18.8 µM | 72% of 1,800 active | AID 651589 | MiaPaCa-2 HIF-1a luciferase reporter, desferoxamine, overnight;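 active = mean inhibition of the reporter signal across four replicates at the single tested dose of 50% or more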
* = called active by the depositor; ? = inconclusive; / = not tested or not shown.

SMILES	Peg3 prom inh-1	EBV LMP1 NFkB	HIF-2a inh	Shn3 inh set2	PAX8 reporter	MITF TRPM1 inh	Peg3 prom inh-2	HIF-2a inh conf	HIF-1a cs	others
Cc1cc(C(=O)COC(=O)c2ccccc2O)c(C)n1Cc1cccs1	91*	87*	90*	91*	/	90*	87*	96*	97*
C[C@@H](NC(=O)C[C@@H]1C=C[C@@H](NC(=O)C2CC2)[C@@H](CO)O1)c1ccccc1	/	/	/	/	-2	/	/	/	/
O=C(Cn1ncc(Cl)c(Cl)c1=O)N1CCN(Cc2ccccc2)CC1	103*	88*	96*	61	73*	98*	95*	61*	106*
NCCCNc1nc(N)c([N+](=O)[O-])c(NC2CCCCC2)n1	67*	-12	48*	75	78*	74*	80*	18	99*
COc1ccc2[nH]c3c(=O)n(/N=C/[C@H]4C(C)C=C(C)CC4C)c(=O)[nH]c3c2c1 (stereo not given in full)	51*	6	58*	1	-2	17	/	-2	100*
CO[C@H]1CC[C@@H]2CCN(C)C(=O)C[C@@H](c3ccccc3)CN(C)C(=O)c3cc(C#N)ccc3OC[C@H]1O2	/	/	/	/	5	/	/	/	/
Cc1noc(C)c1NC(=O)N[C@H]1CC[C@@H](CCNC(=O)C2CCOCC2)O[C@@H]1CO	/	/	/	/	-18	/	/	/	/
CCOc1cc(/C=C\[N+](=O)[O-])ccc1OCC(=O)Nc1ccccc1C	115*	22	96*	95*	/	91*	91*	26	106*	Mdm2-MdmX confirm=100*
Cc1cc(C(=O)COC(=O)c2ccccc2O)c(C)n1CC1CCCO1 (stereo not given)	85*	87*	90*	83	81*	84*	92*	95*	98*
O=C(O)c1cccc(N/N=C/c2ccc(-c3ccccc3)cc2)c1	-43	8	8	-7	-17	24	/	/	/
CC(=O)n1cc(N(C(=O)CCl)c2ccc(C)cc2)c2ccccc21	109*	-13	56*	/	104*	74*	101*	/	/	Mdm2-MdmX confirm=103*
CS(=O)(=O)N1C[C@@H](O)COC[C@@H]2O[C@H](CC(=O)NCc3ccccc3)CC[C@H]21	/	/	/	/	-33	/	/	/	/
O=C(C[C@H]1CC[C@H]2[C@@H](COC[C@H](O)CN2C(=O)c2cccnc2)O1)NCc1ccc(-c2ccccc2)cc1	/	/	/	/	6	/	/	/	/
N#Cc1cc2c(nc1SC1CC(=O)N(c3ccccc3)C1=O)CCC2 (stereo not given)	57*	52*	59*	51	/	65*	59*	83*	63*
C[C@H](CO)N1C[C@H](C)[C@@H](CN(C)S(C)(=O)=O)Oc2c(NC(=O)NC3CCCCC3)cccc2C1=O	/	/	/	/	-11	/	/	/	/
CCOc1cc(/C=N/N=C(N)N)ccc1OCc1ccc(Cl)cc1	99*	5	97*	95*	31	90*	97*	-11	107*
CCN1CCN(Cc2ccc(NC(=O)c3cc(NC(=O)c4ccc5n[nH]nc5c4)cc(OC)c3)cc2C(F)(F)F)CC1	-10	-18	-2	-27	4	2	/	/	/
C[C@H]1CN([C@@H](C)CO)C(=O)c2cccc(NS(=O)(=O)c3ccccc3)c2O[C@@H]1CN(C)Cc1ccc(C(=O)O)cc1	/	/	/	/	-3	/	/	/	/
O=C(C[C@@H]1CC[C@H]2[C@@H](COC[C@@H](O)CN2CC2CCOCC2)O1)NCc1ccc(Cl)cc1	/	/	/	/	-1	/	/	/	/
COc1cc(C(=O)NCCc2c[nH]c3ccccc23)ccc1OCc1c(C)noc1C	63*	3	13	-11	7	-1	18	/	/
CCCCCCCCCCCCCCCC(O)C[N+](C)(C)CCO (stereo not given)	104*	-7	62*	29	/	4	87*	52*	92*
O=C(Nc1ccc(Cc2ccncc2)cc1)c1ccc([N+](=O)[O-])o1	103*	-25	53*	98*	?	45	95*	27	102*
CO[C@H]1CN(C)C(=O)c2cc(NC(=O)c3ccccc3F)ccc2OC[C@H](C)N(C(C)=O)C[C@@H]1C	/	/	/	/	-5	/	/	/	/
C=CCn1c(C)cc(C(=O)CN2C(=O)c3ccccc3S2(=O)=O)c1C	93*	87*	95*	91*	/	94*	96*	99*	104*	Mdm2-MdmX confirm=74*
O=C(Nc1ccccc1F)N[C@H]1CC[C@@H](CCNS(=O)(=O)c2ccc(Cl)cc2)O[C@@H]1CO	/	/	/	/	15	/	/	/	/
SMILES	Peg3 prom inh-1	EBV LMP1 NFkB	HIF-2a inh	Shn3 inh set2	PAX8 reporter	MITF TRPM1 inh	Peg3 prom inh-2	HIF-2a inh conf	HIF-1a cs	others
C#CC[N+](C)(C)CCCCCCCC	25	1	10	12	1	-9	/	/	/
CCCCNc1nc(=S)n(-c2ccccc2)c(C)c1C(C)=O	114*	7	51*	-9	-4	64*	94*	-12	30
OCc1nc2ccccc2n1Cc1ccc(Cl)cc1	9	-6	7	14	2	5	/	/	/
Cc1ccc2oc(-c3cccc(N)c3)nc2c1	-100	-16	-70	1	-27	1	/	/	/
O=C(O)c1cccc(N/N=C/c2cc(Br)cc(Br)c2O)c1	-219	-12	-174	-37	-120	-15	/	/	/
COC(=O)c1cc(=O)n(Cc2ccco2)c(=Nc2ccc(F)cc2)s1	82*	7	49*	16	/	/	84*	60*	97*
Oc1[nH]c2ccc(Br)cc2c1N=NC(=S)N1CCOCC1	76*	10	68*	97*	91*	99*	85*	/	/	Mdm2-MdmX confirm=99*
CN(C)CC#Cc1ccc([C@@H]2[C@H](CO)N3C(=O)CN(C(=O)c4cccnc4)C[C@@H]23)cc1	/	/	/	/	-42	/	/	/	/
C=CCn1c(C)cc(C(=O)COc2ccc(C)nc2[N+](=O)[O-])c1C	61*	24	68*	50	-33	27	69*	68*	89*
COc1cc(NS(C)(=O)=O)ccc1Nc1c2ccccc2nc2ccccc12	102*	57*	55*	92*	71*	79*	93*	/	/	Mdm2-MdmX confirm=98*
CCc1ccc(/C=C2\SC(=S)N(CCCC(=O)Nc3ccccn3)C2=O)cc1	82*	52*	96*	36	/	34	80*	/	/	Mdm2-MdmX confirm=95*
